Assay results from the supplement of paper PMC10681739.

These sequences were tested against RUNX1 (UniProt Q01196) (assay: RUNX1 binding intensity (PBM fluorescence) in presence of ETS1, normalised to RUNX1-only experiment (arbitrary fluorescence units); higher = stronger binding). Settings: RUNX1 concentration 2 nM; ETS1 concentration 25 nM.
Procedure: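 Cooperative gcPBM on 36-bp genomic probes with neighbouring ETS1 and RUNX1 sites. Recombinant human RUNX1 (2 nM) was incubated alone or with ETS1 (25 nM) and detected with anti-RUNX1 antibody plus Alexa488 secondary. Values are medians over 4 replicate spots; the RUNX1+ETS1 data were normalised to the RUNX1-only data. The probes sit in constant array flanks that are not printed.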
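Also: Full-length recombinant human ETS1 or RUNX1 bound to double-stranded 36-bp genomic probes on microarrays, detected by protein-specific primary antibody and Alexa488 secondary, spot fluorescence as median of four replicate spots.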

Chain of RUNX1 (Q01196 whole entry): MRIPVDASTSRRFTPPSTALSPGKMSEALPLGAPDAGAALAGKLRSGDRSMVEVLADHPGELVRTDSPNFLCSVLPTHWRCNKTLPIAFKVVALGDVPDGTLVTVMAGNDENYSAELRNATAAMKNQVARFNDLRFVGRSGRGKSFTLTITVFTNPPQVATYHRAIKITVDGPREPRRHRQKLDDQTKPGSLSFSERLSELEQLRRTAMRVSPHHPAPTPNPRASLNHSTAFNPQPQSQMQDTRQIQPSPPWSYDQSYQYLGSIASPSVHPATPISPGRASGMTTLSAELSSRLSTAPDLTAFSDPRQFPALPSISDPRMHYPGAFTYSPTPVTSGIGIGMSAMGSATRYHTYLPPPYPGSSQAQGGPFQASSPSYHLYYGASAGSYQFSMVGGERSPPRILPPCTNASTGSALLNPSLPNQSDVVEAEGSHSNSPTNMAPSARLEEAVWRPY

Sequence | RUNX1 binding intensity
CCAAAATTGCCACGGAAACCACATCTTTCAGGCGAG | 1620
GTTGGGAGGCGCACATCCGGCGGTTACCCGGTGCTT | 1560
ATTCCTAGAGAGGAAATGCGGGCTCAGGGTGTCGGC | 897
TGTCTCATTTCCTGTAGGTAACAGGCACCACAATAG | 1780
CGTTCTCTCATTTCCTGTGTGCACCCACATGAACCA | 2920
GAGGTGCCGGAAGCCAGTAGGTGGTTTTGGGTGCTA | 1180
ACTCCAGAGGAAGTGGCAAGACGAGCGCGGTAACGG | 1330
CGAAGCCAGGAAATAAGGATAAACCACAGAAAGAAA | 2010
TGTGGAGACAGGAAGCACTAACCTCAAACCTCTTTC | 1770
ATCAGAGCGGAAATCTCAGTCTTGTGTGGGGACCTG | 919
GGCAACCCAAGGAAGTATCTCTGAAACCACACAACA | 1110
AAAGGCGGAAGGGGGGCAGGGAACCCACAAAACAGA | 857
GGAATTTCTTTTTCCGGTCCCGCAGGGTCAGCTGAG | 1750
GCGGGGACCCGGATGTGTGTGGTGGCGGCGGCCGAA | 1220
CTAACCCTTCTCTTCCTGCAAAAACCACAACAAAGG | 3580
AACCCACCGGATGGAAGCTGCCACTCAGCCGCAGGA | 1030
CTGTCTGCTTCCCGTGGCCAGCCCTGACCGCGGCCC | 1430
GCCTCCTCAGGAAATTGCCCAAAATAGCCACATGTC | 1240
ACTGGCTTCACTTCCTCCGCGGTTCCTCGGAGCCGC | 1730
TGAGAAAGCTATTTCCGCCCACAAAGAGGCAAGTCT | 1570

Sequence | RUNX1 binding intensity
AACAACAGGATGCTCTCTAGTCTAACAGTGGTAACA | 1020
TGAGCTCAGGCCGGAAGCGGTGGATGATGGCACACA | 1560
CGGGAACACCCACTTCCGCCACAGACCTGCTCAAAA | 3820
GCGACCCGACCCGGCGGAAACCACCTCGACAGCCTC | 941
TTCATCTCTCACTTCCTGTGGTGACGGCTGACGGGG | 1660
GCAATGCCGCTACCGGAAGTGCGGGTCGCGCTCCCG | 1620
TCTGGCTTCCTGTCTTAATAGGGCTTTGTGGTGTGC | 2040
CTAGGCCACCGGAAGTCTCCGCAGTGGTTTTGCAAA | 1610
TGGCTTATCCTAACAGGAAGTGGTTTATCTGATCCT | 2390
GTGGGGGTGACAGGATGCGGGTAGAGGGCTCAGCCA | 1460
GCCAGGGCAGGAAGTTGCTAACCGCCCCAGAGCAGG | 1460
CCCCTCGCCCTTCCGCATTGCGGGTTACTTCGGTTG | 3510
TAGGCTGAAGACTTCCGCCCCGCAGAGGACTTGCCT | 1170
GACCTGCCTTCCGGCCTCCGTCACATGACCGCACAG | 2000
AGCTCTGCCAGGAAGTGAGAACCACAGGCCTCCCCT | 1350
GGAGGGGAGCAGGAAGCTGAGGTTTTGTGAGTCAGA | 1070
CTTTTCCATGCAGGAAGTGGTTTTTAGAGTGTAGAG | 2920
CGATGCTTCCGGCCTCCTATTGGGTGGTTTCTTGGC | 2040
AGCCTGGCCTCGGCAGGATGTGGGTGTAGGTCATGC | 999
ACCAGAAGCACTGCAGGATGTGGTATCAAGACGCCT | 1160
